Drawing on ChEMBL document CHEMBL1961873, “Compounds: GSK PKIS; Assays: Nanosyn kinase panel” (2012), this text covers inhibition for eight molecules.

Experiment [1] concerns the target T1, Tyrosine-protein kinase receptor TYRO3 (Homo sapiens) (UniProt Q06418).
T1 sequence (whole entry): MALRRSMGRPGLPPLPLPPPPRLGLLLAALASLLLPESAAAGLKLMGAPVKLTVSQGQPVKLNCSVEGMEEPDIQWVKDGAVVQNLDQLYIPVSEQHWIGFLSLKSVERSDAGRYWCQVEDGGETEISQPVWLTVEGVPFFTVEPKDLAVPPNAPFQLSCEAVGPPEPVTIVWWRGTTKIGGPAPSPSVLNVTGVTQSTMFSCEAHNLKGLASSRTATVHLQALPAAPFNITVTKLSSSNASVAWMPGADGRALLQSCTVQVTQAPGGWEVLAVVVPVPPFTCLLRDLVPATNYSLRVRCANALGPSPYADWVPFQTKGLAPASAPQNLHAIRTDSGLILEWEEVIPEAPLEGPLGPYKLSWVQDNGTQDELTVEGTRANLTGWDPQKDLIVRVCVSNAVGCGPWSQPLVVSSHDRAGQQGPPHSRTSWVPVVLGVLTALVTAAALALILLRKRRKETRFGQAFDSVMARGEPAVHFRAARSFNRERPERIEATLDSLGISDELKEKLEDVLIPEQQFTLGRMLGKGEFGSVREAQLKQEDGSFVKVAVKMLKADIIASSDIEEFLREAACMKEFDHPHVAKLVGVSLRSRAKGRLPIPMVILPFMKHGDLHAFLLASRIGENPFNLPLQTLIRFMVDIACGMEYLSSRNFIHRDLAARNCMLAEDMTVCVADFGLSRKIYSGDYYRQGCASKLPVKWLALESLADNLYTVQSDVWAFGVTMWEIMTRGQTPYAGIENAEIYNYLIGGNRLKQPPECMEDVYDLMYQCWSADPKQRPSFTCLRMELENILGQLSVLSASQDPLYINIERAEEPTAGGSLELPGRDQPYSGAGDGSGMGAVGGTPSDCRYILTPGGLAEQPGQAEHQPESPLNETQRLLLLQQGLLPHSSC
The following applies: at 1 µM.

In experiment [2] the target is Tyrosine-protein kinase Yes (Homo sapiens) (UniProt P07947). The following applies: at 0.1 µM.
Sequence of Tyrosine-protein kinase Yes (Homo sapiens) (P07947 2-543 limits assumed): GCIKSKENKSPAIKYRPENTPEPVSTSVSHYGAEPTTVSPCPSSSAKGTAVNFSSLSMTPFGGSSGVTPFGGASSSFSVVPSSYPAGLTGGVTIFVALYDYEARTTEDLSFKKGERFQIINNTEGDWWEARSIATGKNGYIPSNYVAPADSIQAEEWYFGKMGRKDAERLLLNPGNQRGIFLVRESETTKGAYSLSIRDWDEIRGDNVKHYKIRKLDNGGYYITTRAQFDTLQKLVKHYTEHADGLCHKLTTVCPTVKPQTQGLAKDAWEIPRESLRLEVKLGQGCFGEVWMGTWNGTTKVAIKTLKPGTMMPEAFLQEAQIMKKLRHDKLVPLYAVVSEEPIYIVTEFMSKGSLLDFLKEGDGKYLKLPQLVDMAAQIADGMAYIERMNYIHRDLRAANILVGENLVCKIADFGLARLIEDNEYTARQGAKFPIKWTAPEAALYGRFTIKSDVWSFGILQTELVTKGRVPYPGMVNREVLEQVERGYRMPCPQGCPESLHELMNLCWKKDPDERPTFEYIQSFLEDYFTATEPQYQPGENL
The target is the same in experiment [3]. The following applies: at 1 µM.
Experiment [4] addresses T2, Tyrosine-protein kinase ZAP-70 (Homo sapiens) (UniProt P43403).
T2 sequence (whole entry): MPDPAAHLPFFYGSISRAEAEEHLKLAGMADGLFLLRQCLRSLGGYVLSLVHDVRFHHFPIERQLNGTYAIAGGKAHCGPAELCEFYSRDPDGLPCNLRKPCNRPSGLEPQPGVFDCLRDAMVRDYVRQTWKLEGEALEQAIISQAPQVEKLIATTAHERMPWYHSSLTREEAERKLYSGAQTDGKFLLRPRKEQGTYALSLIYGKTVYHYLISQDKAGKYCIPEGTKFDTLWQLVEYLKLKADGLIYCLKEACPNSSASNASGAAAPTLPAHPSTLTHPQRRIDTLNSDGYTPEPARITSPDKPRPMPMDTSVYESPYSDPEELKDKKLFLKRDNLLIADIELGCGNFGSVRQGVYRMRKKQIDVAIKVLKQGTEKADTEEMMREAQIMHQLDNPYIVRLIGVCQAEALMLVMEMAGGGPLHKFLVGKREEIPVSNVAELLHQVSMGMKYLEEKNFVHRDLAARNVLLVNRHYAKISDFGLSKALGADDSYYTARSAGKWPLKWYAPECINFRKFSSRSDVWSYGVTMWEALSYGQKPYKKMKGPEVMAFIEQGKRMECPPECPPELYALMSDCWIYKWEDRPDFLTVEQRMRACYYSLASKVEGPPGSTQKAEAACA
The following applies: at 0.1 µM.

In experiment [5] the target is T2, Tyrosine-protein kinase ZAP-70 (Homo sapiens). The following applies: at 1 µM.
Experiment [6] deals with Serine/threonine-protein kinase B-raf (Homo sapiens) (UniProt P15056). The following applies: at 0.1 µM.
Sequence of Serine/threonine-protein kinase B-raf (Homo sapiens) (P15056 whole entry): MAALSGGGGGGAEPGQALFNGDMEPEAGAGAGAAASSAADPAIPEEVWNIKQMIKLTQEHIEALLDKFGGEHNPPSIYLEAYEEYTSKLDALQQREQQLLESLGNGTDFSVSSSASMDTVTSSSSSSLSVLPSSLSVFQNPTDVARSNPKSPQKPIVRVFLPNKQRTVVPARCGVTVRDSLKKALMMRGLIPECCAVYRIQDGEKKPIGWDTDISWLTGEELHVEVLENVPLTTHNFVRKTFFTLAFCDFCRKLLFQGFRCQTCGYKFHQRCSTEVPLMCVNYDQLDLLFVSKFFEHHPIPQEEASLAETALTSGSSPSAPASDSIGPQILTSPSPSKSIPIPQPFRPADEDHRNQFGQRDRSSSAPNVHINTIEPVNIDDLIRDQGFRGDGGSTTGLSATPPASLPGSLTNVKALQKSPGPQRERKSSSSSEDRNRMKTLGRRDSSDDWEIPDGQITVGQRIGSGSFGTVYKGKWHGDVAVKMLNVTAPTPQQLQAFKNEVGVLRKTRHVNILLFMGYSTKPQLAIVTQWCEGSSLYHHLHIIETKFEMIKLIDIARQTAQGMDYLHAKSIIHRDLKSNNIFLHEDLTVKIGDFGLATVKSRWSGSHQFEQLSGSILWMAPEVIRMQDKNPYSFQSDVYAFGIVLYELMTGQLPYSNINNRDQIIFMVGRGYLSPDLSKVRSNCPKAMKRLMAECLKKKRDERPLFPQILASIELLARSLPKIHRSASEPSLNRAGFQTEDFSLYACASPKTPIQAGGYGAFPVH
The target is the same in experiment [7]. The following applies: at 1 µM.
In experiment [8] the test system is Serine/threonine-protein kinase B-raf (Homo sapiens), P15056 [V600E]. The following applies: at 0.1 µM.
Sequence of Serine/threonine-protein kinase B-raf (Homo sapiens), P15056 [V600E] (P15056 whole entry V600E): as the sequence (P15056 whole entry) above, with V600E counted along it
Experiment [9] has the same test system. The following applies: at 1 µM.
Experiment [10] has as its target RAF proto-oncogene serine/threonine-protein kinase (Homo sapiens) (UniProt P04049). The following applies: at 0.1 µM.
The target is the same in experiment [11]. The following applies: at 1 µM.
Experiment [12] addresses T3, Interleukin-1 receptor-associated kinase 4 (Homo sapiens) (UniProt Q9NWZ3).
T3 sequence (whole entry): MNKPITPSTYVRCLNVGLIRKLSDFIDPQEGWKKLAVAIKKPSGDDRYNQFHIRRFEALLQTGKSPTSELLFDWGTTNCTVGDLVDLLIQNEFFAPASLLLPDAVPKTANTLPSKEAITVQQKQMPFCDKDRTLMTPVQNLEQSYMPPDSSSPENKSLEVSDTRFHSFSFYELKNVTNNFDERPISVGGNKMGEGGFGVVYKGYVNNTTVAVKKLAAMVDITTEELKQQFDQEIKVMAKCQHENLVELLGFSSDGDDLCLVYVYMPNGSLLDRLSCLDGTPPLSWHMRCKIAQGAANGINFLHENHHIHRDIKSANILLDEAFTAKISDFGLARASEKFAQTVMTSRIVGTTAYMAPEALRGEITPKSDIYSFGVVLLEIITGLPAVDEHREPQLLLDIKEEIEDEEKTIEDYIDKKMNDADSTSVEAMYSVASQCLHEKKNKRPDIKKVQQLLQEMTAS
The following applies: at 0.1 µM.

Experiment [13] concerns the target T3, Interleukin-1 receptor-associated kinase 4 (Homo sapiens). The following applies: at 1 µM.
Experiment [14] has as its target Leucine-rich repeat serine/threonine-protein kinase 2 (Homo sapiens) (UniProt Q5S007). The following applies: at 0.1 µM.
The target is the same in experiment [15]. The following applies: at 1 µM.
Experiment [16] relates to Leucine-rich repeat serine/threonine-protein kinase 2 (Homo sapiens), Q5S007 [G2019S]. The following applies: at 0.1 µM.
Sequence of Leucine-rich repeat serine/threonine-protein kinase 2 (Homo sapiens), Q5S007 [G2019S] (Q5S007 whole entry G2019S): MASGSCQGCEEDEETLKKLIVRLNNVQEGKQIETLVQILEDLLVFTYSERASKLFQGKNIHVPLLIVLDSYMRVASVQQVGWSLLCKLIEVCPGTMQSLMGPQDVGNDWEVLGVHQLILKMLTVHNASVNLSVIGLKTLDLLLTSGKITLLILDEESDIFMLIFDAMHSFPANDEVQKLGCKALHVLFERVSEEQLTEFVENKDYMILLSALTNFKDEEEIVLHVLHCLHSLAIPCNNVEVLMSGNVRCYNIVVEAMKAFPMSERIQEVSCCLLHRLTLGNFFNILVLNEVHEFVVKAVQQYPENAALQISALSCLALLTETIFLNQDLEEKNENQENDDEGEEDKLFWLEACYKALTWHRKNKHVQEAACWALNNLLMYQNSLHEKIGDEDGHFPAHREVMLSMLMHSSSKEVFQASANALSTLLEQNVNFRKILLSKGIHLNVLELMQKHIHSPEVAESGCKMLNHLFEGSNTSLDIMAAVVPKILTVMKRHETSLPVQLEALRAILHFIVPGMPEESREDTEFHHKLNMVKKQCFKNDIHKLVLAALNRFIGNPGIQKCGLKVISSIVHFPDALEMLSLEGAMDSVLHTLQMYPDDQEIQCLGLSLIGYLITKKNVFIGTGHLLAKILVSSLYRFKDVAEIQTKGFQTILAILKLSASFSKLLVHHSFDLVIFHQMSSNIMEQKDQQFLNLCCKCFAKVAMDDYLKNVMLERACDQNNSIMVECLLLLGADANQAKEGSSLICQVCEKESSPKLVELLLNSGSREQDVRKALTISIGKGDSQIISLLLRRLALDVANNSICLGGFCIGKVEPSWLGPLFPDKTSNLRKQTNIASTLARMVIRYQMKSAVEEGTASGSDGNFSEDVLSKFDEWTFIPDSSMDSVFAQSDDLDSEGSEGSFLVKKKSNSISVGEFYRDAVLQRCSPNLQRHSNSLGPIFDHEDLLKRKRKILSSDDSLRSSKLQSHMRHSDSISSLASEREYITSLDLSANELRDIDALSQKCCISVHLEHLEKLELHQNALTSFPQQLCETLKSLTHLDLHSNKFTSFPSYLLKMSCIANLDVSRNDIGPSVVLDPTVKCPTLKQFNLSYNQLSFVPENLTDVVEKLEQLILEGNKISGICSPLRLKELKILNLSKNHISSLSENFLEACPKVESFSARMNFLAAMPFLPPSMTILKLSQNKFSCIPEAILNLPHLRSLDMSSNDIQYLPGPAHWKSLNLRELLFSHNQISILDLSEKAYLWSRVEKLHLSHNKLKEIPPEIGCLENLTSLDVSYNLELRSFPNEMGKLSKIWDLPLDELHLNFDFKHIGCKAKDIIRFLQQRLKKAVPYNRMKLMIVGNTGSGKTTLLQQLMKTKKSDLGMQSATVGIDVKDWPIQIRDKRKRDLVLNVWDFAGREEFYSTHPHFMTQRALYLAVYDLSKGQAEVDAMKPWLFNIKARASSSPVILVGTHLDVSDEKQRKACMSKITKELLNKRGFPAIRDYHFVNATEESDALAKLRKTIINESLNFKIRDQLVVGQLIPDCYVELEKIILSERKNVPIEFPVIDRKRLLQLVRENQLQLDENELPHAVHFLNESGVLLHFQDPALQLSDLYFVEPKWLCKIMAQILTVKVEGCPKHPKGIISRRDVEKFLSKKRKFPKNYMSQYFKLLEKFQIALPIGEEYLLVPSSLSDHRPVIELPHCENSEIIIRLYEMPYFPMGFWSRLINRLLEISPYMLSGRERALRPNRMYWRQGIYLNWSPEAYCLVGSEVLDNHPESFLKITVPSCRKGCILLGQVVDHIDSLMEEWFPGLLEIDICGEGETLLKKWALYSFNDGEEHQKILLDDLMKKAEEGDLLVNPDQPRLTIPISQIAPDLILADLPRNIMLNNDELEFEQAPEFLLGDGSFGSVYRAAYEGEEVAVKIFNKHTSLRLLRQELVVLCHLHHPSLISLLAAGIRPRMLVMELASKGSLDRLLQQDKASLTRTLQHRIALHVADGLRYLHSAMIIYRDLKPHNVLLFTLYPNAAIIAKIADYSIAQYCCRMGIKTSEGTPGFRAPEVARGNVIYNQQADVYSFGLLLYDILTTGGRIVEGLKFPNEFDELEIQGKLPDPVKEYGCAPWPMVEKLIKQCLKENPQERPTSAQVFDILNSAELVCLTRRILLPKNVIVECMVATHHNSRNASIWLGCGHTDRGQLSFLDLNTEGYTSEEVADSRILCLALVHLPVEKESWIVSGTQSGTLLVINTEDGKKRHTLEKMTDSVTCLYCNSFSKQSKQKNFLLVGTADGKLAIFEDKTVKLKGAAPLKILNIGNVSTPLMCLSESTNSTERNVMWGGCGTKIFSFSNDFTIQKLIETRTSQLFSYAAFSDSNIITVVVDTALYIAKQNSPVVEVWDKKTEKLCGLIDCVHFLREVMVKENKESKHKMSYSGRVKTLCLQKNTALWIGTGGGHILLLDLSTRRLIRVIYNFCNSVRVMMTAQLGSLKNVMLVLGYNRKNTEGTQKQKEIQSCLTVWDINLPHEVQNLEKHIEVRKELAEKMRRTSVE
For experiment [17] the test system is unchanged. The following applies: at 1 µM.

Sequence of RAF proto-oncogene serine/threonine-protein kinase (Homo sapiens) (P04049 whole entry): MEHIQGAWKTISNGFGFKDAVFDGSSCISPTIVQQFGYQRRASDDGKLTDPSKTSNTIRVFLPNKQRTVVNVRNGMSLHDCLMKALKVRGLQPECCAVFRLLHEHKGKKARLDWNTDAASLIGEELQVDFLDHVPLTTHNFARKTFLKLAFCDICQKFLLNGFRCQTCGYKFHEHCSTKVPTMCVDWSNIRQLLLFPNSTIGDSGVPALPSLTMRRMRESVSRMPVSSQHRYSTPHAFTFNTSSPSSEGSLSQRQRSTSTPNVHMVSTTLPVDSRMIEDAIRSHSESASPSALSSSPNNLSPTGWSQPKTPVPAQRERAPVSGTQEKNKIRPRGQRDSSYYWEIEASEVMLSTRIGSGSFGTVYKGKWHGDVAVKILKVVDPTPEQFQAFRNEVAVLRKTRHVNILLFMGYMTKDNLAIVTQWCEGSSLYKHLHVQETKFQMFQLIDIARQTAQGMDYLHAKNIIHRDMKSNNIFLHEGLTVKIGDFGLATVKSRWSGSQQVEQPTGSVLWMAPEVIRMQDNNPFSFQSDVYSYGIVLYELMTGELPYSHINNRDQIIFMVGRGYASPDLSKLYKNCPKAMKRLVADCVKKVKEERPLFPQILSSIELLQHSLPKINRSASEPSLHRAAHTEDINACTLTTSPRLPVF
Sequence of Leucine-rich repeat serine/threonine-protein kinase 2 (Homo sapiens) (Q5S007 whole entry): as the sequence (Q5S007 whole entry G2019S) above, with S2019G counted along it

One may read the inhibition as the drop in the measured response relative to a control, in per cent. `CCCN1CCC=C(c2ccc(Nc3nc(Nc4ccccc4C(N)=O)c4cc[nH]c4n3)c(C)c2)C1`: the inhibition in experiment [1] came to 9.79%; in experiment [2], 1.14%; in [3] it was 5.4%; in experiment [4], 5.54%; in [5], 27.4%; in experiment [6] it was 8.31%. Moreover, the inhibition in [7] came to 33.4%; in experiment [8], 7.56%; in experiment [9], 28.2%; in experiment [10] it was 5.61%; in experiment [11] it was 3.95%; in experiment [12] it was 2.14%. Further, the inhibition in experiment [13] is 5.18%; in experiment [14], 77.6%; in [15], 87.8%; in [16] it was 63.6%; in experiment [17] it was 63.6%.

As to `CS(=O)(=O)CCN(CC#N)Cc1ccc(-c2ccc3ncnc(Nc4ccc(OCc5cccc(F)c5)c(Cl)c4)c3c2)o1`, the inhibition was 2.22% in experiment [1]; -1.67% in experiment [2]; 2.4% in experiment [3]; -3.82% in [4]; -0.8% in [5]; 4.46% in experiment [6]. Also, the inhibition in experiment [7] is 1.74%; in experiment [8], 1.42%; in experiment [9] it was 2.17%; in experiment [10] it was 0.21%; in [11], -3.46%; in experiment [12], 0.21%. Further, the inhibition in experiment [13] is 0.75%; in experiment [14] it was -6.54%; in experiment [15], -8.08%; in experiment [16], -3.2%; in [17] it was -2.31%.

Turning to `CCn1c(-c2nonc2N)nc2c(C#CC(C)(C)O)nc(CN3CCCC3)cc21`, the inhibition in experiment [1] was -1.52%; in experiment [2], -0.41%; in experiment [3], 5.7%; in experiment [4], 2.82%; in experiment [5], 1.75%; in experiment [6], -1.46%. Moreover, the inhibition was -1.6% in [7]; -1.31% in [8]; -0.8% in [9]; -3.54% in experiment [10]; -7.96% in [11]; 3.31% in experiment [12]. For the same molecule, the inhibition in experiment [13] was -0.93%; in experiment [14], -0.1%; in experiment [15] it was 1.92%; in [16], 0.81%; in experiment [17], 3.54%.

With `Fc1cccc(COc2ccc(Nc3ncnc4cc(-c5ccc[nH]5)sc34)cc2Cl)c1`, the inhibition in [1] is 3.81%; in experiment [2], 2.17%; in experiment [3], 9.41%; in experiment [4], -0.46%; in experiment [5] it was -0.93%; in [6] it was 3.64%. Moreover, the inhibition in experiment [7] is 2.48%; in experiment [8], 3.55%; in experiment [9] it was 2.69%; in experiment [10], 5.88%; in [11] it was 1.43%; in experiment [12], 7.16%. Also, the inhibition in experiment [13] was 1.69%; in experiment [14] it was -4.42%; in [15], -3.46%; in experiment [16], -1.54%; in experiment [17], 0.39%.

As to `COc1cc2ncn(-c3cc(OCc4ccccc4Cl)c(C(N)=O)s3)c2cc1OC`, the inhibition was 9.65% in experiment [1]; 3.58% in experiment [2]; 17.9% in experiment [3]; -2.94% in experiment [4]; 0.47% in [5]; 2.05% in [6]. The inhibition came out at 2.15% in [7]; 1.45% in experiment [8]; 2.82% in experiment [9]; 0.16% in experiment [10]; 0.88% in [11]; 2.64% in experiment [12]. In addition, the inhibition came to 0.8% in experiment [13]; 2.12% in experiment [14]; 14.5% in [15]; 12% in experiment [16]; 54.5% in [17].

In the case of `Nc1nc(-c2ccccn2)c(-c2ccc3ncccc3n2)s1`, the inhibition in [1] was 2.67%; in experiment [2], -0.44%; in experiment [3], 0.23%; in experiment [4], 0.82%; in experiment [5], 0.6%; in experiment [6], 3.55%. Moreover, the inhibition in [7] was 7.22%; in experiment [8], 3.63%; in experiment [9], 5.74%; in experiment [10], 2.42%; in experiment [11] it was 2.42%; in experiment [12] it was -3.29%. Moreover, the inhibition in experiment [13] stood at 1.27%; in experiment [14], 2.15%; in experiment [15], 4.38%; in experiment [16], 1.86%; in experiment [17] it was 5.88%.

With `CC1=C(C(=O)Nc2ccc3[nH]ncc3c2)C(c2ccc(F)cc2)NC(=O)N1` (stereo unspecified), the inhibition in experiment [1] turned out to be 2.1%; in experiment [2] it was 2.93%; in experiment [3], 3.94%; in experiment [4], 2.76%; in experiment [5], 1.91%; in experiment [6] it was 3.64%. For the same molecule, the inhibition was 5.71% in experiment [7]; 2.81% in experiment [8]; 6.38% in experiment [9]; 1.97% in experiment [10]; -2.67% in [11]; 2.07% in experiment [12]. Besides, the inhibition in experiment [13] was determined as 0.77%; in [14] it was 2.24%; in experiment [15], 5.08%; in [16] it was 3.81%; in experiment [17] it was 14.8%.

As to `CCn1c(-c2nonc2N)nc2c(N3CCCC3)nccc21`, the inhibition in experiment [1] was -1.5%; in experiment [2] it was -4.35%; in experiment [3], 4.6%; in experiment [4] it was 1.14%; in [5] it was 2.3%; in [6] it was 0.2%. Besides, the inhibition was 4.02% in experiment [7]; -2.4% in experiment [8]; -2.63% in experiment [9]; -1.29% in experiment [10]; -1.43% in experiment [11]; 1.9% in experiment [12]. Moreover, the inhibition in experiment [13] was -0.28%; in experiment [14] it was -2.19%; in experiment [15], 2.91%; in experiment [16], 0.77%; in experiment [17], 1.57%.
